Assay results published in PubChem BioAssay (NCI).
About 83,000 compounds went through this panel and 20% of them were active in at least one assay; those are over-represented in the sample as a whole.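 The endpoint reported here, percent growth, reads 100 for growth as untreated, 0 for no net growth and -100 for all cells dead.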 Unmarked numbers belong to inactive results. Calls of active or inactive are those of the source. Rule for the calls: active = growth percent below 10; inactive = the rest.

What was measured:
Assay in all cases: NCI-60 one-dose screen, 48 h (100 = growth as untreated, 0 = no growth, -100 = all killed)
Settings in all cases: 10 µM unless noted
T-47D breast = test system: T-47D breast
BT-549 breast = test system: BT-549 breast
MDA-MB-435 melanoma = test system: MDA-MB-435 melanoma
SW-620 colon = test system: SW-620 colon
MCF7 breast = test system: MCF7 breast
HCT-116 colon = test system: HCT-116 colon
HCC-2998 colon = test system: HCC-2998 colon
KM12 colon = test system: KM12 colon

COc1ccc(/C=N/C2=C(C#N)C(c3cccc(Cl)c3)c3c(ccc4ccccc34)O2)cc1 (centres undefined)
growth (T-47D breast): 36.7%
growth (BT-549 breast): 29.3%
growth (MDA-MB-435 melanoma): -36% (active)
growth (SW-620 colon): 23.7%
growth (MCF7 breast): 11.1%
growth (HCT-116 colon): 21.8%
growth (HCC-2998 colon): 65.4%
growth (KM12 colon): 24.9%

Cc1nnc(NC(=O)c2nc(S(=O)(=O)Cc3ccc(F)cc3)ncc2Cl)s1
growth (T-47D breast): 38.5%
growth (BT-549 breast): 26.7%
growth (MDA-MB-435 melanoma): 75.9%
growth (SW-620 colon): -59.8% (active)
growth (MCF7 breast): 44.7%
growth (HCT-116 colon): -0.743% (active)
growth (HCC-2998 colon): 99.1%
growth (KM12 colon): 90.8%

COC(=O)CNC(=O)[C@H](Cc1ccccc1)NCc1ccncc1
growth (T-47D breast): 89.6%
growth (BT-549 breast): 96.4%
growth (MDA-MB-435 melanoma): 110%
growth (SW-620 colon): 102%
growth (MCF7 breast): 92.9%
growth (HCT-116 colon): 100%
growth (HCC-2998 colon): 103%
growth (KM12 colon): 103%

CCCC(=O)NC(c1ccc2c(c1)OCO2)c1ccc2cccnc2c1O (centres undefined)
growth (T-47D breast): 19.8%
growth (BT-549 breast): 34.6%
growth (MDA-MB-435 melanoma): 26.9%
growth (SW-620 colon): 25.7%
growth (MCF7 breast): 5.86% (active)
growth (HCT-116 colon): 11.8%
growth (HCC-2998 colon): 38%
growth (KM12 colon): 30.6%

CCOC(=O)c1cnc2ccccc2c1Cl
growth (T-47D breast): 102%
growth (BT-549 breast): 112%
growth (MDA-MB-435 melanoma): 98.9%
growth (SW-620 colon): 90.9%
growth (MCF7 breast): 99.1%
growth (HCT-116 colon): 95.7%
growth (HCC-2998 colon): 98.4%
growth (KM12 colon): 101%

O=C1/C(=C/c2ccc(Cl)c(Cl)c2)CN(C(=O)C(Cl)Cl)C/C1=C\c1ccc(Cl)c(Cl)c1
growth (T-47D breast): -36.7% (active)
growth (BT-549 breast): -58.5% (active)
growth (MDA-MB-435 melanoma): -68.7% (active)
growth (SW-620 colon): -71.5% (active)
growth (MCF7 breast): -57.7% (active)
growth (HCT-116 colon): -92.5% (active)
growth (HCC-2998 colon): -88.8% (active)
growth (KM12 colon): -71.2% (active)

CN1CCN(Cc2ccc(NC(=O)c3cncc(C#Cc4cnc(N)c5ccccc45)c3)cc2C(F)(F)F)CC1
growth (T-47D breast): -60.6% (active)
growth (BT-549 breast): 25.9%
growth (MDA-MB-435 melanoma): -88.7% (active)
growth (SW-620 colon): -73.4% (active)
growth (MCF7 breast): -76.8% (active)
growth (HCT-116 colon): -60.9% (active)
growth (HCC-2998 colon): -92.3% (active)
growth (KM12 colon): -86.6% (active)

CC(C)(C)[Si](C)(C)O[C@H]1C(=O)C=CN2CC=C[C@@H]12
growth (T-47D breast): 92% [100 µM]
growth (BT-549 breast): 137% [100 µM]
growth (MDA-MB-435 melanoma): 102% [100 µM]
growth (SW-620 colon): 104% [100 µM]
growth (MCF7 breast): 96.5% [100 µM]
growth (HCT-116 colon): 92.9% [100 µM]
growth (HCC-2998 colon): 111% [100 µM]
growth (KM12 colon): 104% [100 µM]

Cc1noc(C)c1C(=O)OCc1coc2ccccc2c1=O
growth (T-47D breast): 28%
growth (BT-549 breast): 69.2%
growth (MDA-MB-435 melanoma): 59.8%
growth (SW-620 colon): 32.1%
growth (MCF7 breast): 49.6%
growth (HCT-116 colon): 41.4%
growth (HCC-2998 colon): 105%
growth (KM12 colon): 95.8%

COc1ccc(C(=O)Nc2ncc(Cc3ccc(F)cc3)s2)cc1
growth (T-47D breast): 33.6%
growth (BT-549 breast): 40.4%
growth (MDA-MB-435 melanoma): 2.51% (active)
growth (SW-620 colon): 31%
growth (MCF7 breast): 12.3%
growth (HCT-116 colon): 13.1%
growth (HCC-2998 colon): 8.19% (active)
growth (KM12 colon): 3.05% (active)

CN1C(=O)N(C)C2Nn3c(s/c(=C\c4ccc(C(F)(F)F)cc4)c3=O)=NC21 (centres undefined)
growth (T-47D breast): 107%
growth (BT-549 breast): 113%
growth (MDA-MB-435 melanoma): 91.4%
growth (SW-620 colon): 101%
growth (MCF7 breast): 92%
growth (HCT-116 colon): 107%
growth (HCC-2998 colon): 113%
growth (KM12 colon): 99.7%

O=C1Nc2ccccc2[C@]12CC(c1ccccc1)=NN2
growth (T-47D breast): 66.6%
growth (BT-549 breast): 59.3%
growth (MDA-MB-435 melanoma): -1.7% (active)
growth (SW-620 colon): 23.4%
growth (MCF7 breast): 29.5%
growth (HCT-116 colon): 26.2%
growth (HCC-2998 colon): 65%
growth (KM12 colon): 31.9%

N#Cc1cccc(F)c1
growth (T-47D breast): 101%
growth (BT-549 breast): 111%
growth (MDA-MB-435 melanoma): 105%
growth (SW-620 colon): 109%
growth (MCF7 breast): 112%
growth (HCT-116 colon): 106%
growth (HCC-2998 colon): 118%
growth (KM12 colon): 110%

CCOC(=O)C(=Cc1cccc(Br)c1)C(=O)OCC
growth (T-47D breast): 1.63% (active)
growth (BT-549 breast): 28%
growth (MDA-MB-435 melanoma): 23.7%
growth (SW-620 colon): 25.9%
growth (MCF7 breast): 11%
growth (HCT-116 colon): 14%
growth (HCC-2998 colon): 101%
growth (KM12 colon): 11.9%

N#CC1C=CN(CC(N)=O)c2ccc3cccnc3c21 (centres undefined)
growth (T-47D breast): 90.9%
growth (BT-549 breast): 102%
growth (MDA-MB-435 melanoma): 102%
growth (SW-620 colon): 104%
growth (MCF7 breast): 85.8%
growth (HCT-116 colon): 94.8%
growth (HCC-2998 colon): 106%
growth (KM12 colon): 105%

COc1cc(OC)c2sc(-c3ccc(-n4cncc4-c4ccc(OC)c(OC)c4)cc3)nc2c1
growth (T-47D breast): 29.7%
growth (BT-549 breast): 44.5%
growth (MDA-MB-435 melanoma): 53.3%
growth (SW-620 colon): 55.7%
growth (MCF7 breast): 44.5%
growth (HCT-116 colon): 40.8%
growth (HCC-2998 colon): 76.4%
growth (KM12 colon): 52.8%

CCOC(=O)c1ccc2[nH]c(O)c(C(=Nc3ccc(N(C)C(=O)CN4CCN(C)CC4)cc3)c3ccccc3)c2c1
growth (T-47D breast): 21.6%
growth (BT-549 breast): -75.9% (active)
growth (MDA-MB-435 melanoma): -42% (active)
growth (SW-620 colon): -34.4% (active)
growth (MCF7 breast): -63.9% (active)
growth (HCT-116 colon): -38.8% (active)
growth (HCC-2998 colon): -55.2% (active)
growth (KM12 colon): -33.4% (active)

Fc1ccc2[nH]cc(-c3nonc3-c3c[nH]c4ccc(Br)cc34)c2c1
growth (T-47D breast): 3.33% (active)
growth (BT-549 breast): 55.5%
growth (MDA-MB-435 melanoma): 47.5%
growth (SW-620 colon): 28.5%
growth (MCF7 breast): 12.6%
growth (HCT-116 colon): 20.2%
growth (HCC-2998 colon): 2.9% (active)
growth (KM12 colon): 7.15% (active)

O=C1C(Cl)=C(Nc2ccc(O)cc2)C(=O)N1Cc1ccc(Cl)cc1
growth (T-47D breast): 66.5%
growth (BT-549 breast): 43.2%
growth (MDA-MB-435 melanoma): -30.6% (active)
growth (SW-620 colon): 17.6%
growth (MCF7 breast): 18.1%
growth (HCT-116 colon): 30.9%
growth (HCC-2998 colon): 79.9%
growth (KM12 colon): 14.9%

COc1ccc(Cc2cc(-c3ccccc3)nn(Cc3ccccc3)c2=O)cc1OC
growth (T-47D breast): 7.51% (active)
growth (BT-549 breast): 14.7%
growth (MDA-MB-435 melanoma): 43.9%
growth (SW-620 colon): 41%
growth (MCF7 breast): 19.9%
growth (HCT-116 colon): 15%
growth (HCC-2998 colon): 60.5%
growth (KM12 colon): 35.2%

O=c1oc2c(cnc3ccccc32)cc1-c1ccsc1
growth (T-47D breast): 85.9%
growth (BT-549 breast): 100%
growth (MDA-MB-435 melanoma): 102%
growth (SW-620 colon): 96.8%
growth (MCF7 breast): 33.2%
growth (HCT-116 colon): 99.7%
growth (HCC-2998 colon): 123%
growth (KM12 colon): 94%

C#CCOc1ccc2ncnc(Nc3ccc(NC(=O)CCl)cc3)c2c1
growth (T-47D breast): 16.2%
growth (BT-549 breast): -19.5% (active)
growth (MDA-MB-435 melanoma): 17.7%
growth (SW-620 colon): -13.9% (active)
growth (MCF7 breast): 5.26% (active)
growth (HCT-116 colon): 0.822% (active)
growth (HCC-2998 colon): 65.2%
growth (KM12 colon): 8.97% (active)

CSc1nnc(-c2cnn3c2NC(c2ccccc2)C3)n1-c1ccc(C(F)(F)F)cc1 (centres undefined)
growth (T-47D breast): 54.2%
growth (BT-549 breast): 85.7%
growth (MDA-MB-435 melanoma): -25.7% (active)
growth (SW-620 colon): 50.9%
growth (MCF7 breast): 26.9%
growth (HCT-116 colon): 46%
growth (HCC-2998 colon): 85.9%
growth (KM12 colon): 49.3%

O=C1c2cccnc2C(=O)c2c1c(C(=O)NCCn1ccnc1)c1ccccn21
growth (T-47D breast): 24.2%
growth (BT-549 breast): 45.8%
growth (MDA-MB-435 melanoma): -84.2% (active)
growth (SW-620 colon): 12.9%
growth (MCF7 breast): 0.25% (active)
growth (HCT-116 colon): -8.04% (active)
growth (HCC-2998 colon): 22.4%
growth (KM12 colon): 31.3%

N#C/C(=C\c1ccc(-c2ccc(Cl)cc2)o1)C(=O)Nc1ncc(Cc2ccc(Cl)cc2)s1
growth (T-47D breast): 14.3%
growth (BT-549 breast): 58.2%
growth (MDA-MB-435 melanoma): 21.2%
growth (SW-620 colon): 13.7%
growth (MCF7 breast): 45.9%
growth (HCT-116 colon): 3.14% (active)
growth (HCC-2998 colon): 77.5%
growth (KM12 colon): 36.8%

Cn1cc(-c2nonc2-c2c[nH]c3ccc(Br)cc23)c2cc(Br)ccc21
growth (T-47D breast): 24.4%
growth (BT-549 breast): 76.8%
growth (MDA-MB-435 melanoma): 40.3%
growth (SW-620 colon): 55.9%
growth (MCF7 breast): 26.1%
growth (HCT-116 colon): 22.7%
growth (HCC-2998 colon): 39.8%
growth (KM12 colon): 22.8%

COC(=O)[C@]1(C)CCC[C@]2(C)[C@H]3C[C@H]4C(C(C)C)=C[C@]3(CC[C@H]21)[C@H]1[C@@H]4[C@@H](OCCC#N)CC[C@@H]1OCCC#N
growth (T-47D breast): 9.81% (active)
growth (BT-549 breast): 19.8%
growth (MDA-MB-435 melanoma): 42.7%
growth (SW-620 colon): 47.8%
growth (MCF7 breast): 9.07% (active)
growth (HCT-116 colon): 15.4%
growth (HCC-2998 colon): 65.1%
growth (KM12 colon): 40.2%

COc1ccc(C/C(C)=C(/c2ccc(OCCN3CCCCC3)cc2)c2ccc(OC(=O)NCc3ccccc3)cc2)cc1
growth (T-47D breast): -82.3% (active)
growth (BT-549 breast): -76.4% (active)
growth (MDA-MB-435 melanoma): -95.4% (active)
growth (SW-620 colon): -83.5% (active)
growth (MCF7 breast): -84.6% (active)
growth (HCT-116 colon): -90.3% (active)
growth (HCC-2998 colon): -92.5% (active)
growth (KM12 colon): -81.2% (active)
